Measurements taken from publication PMC7862700, “An all-to-all approach to the identification of sequence-specific readers for epigenetic DNA modifications on cytosine”.

What was measured:
Assay in all cases: DAPPL (digital affinity profiling via proximity ligation, sequencing); 10 mM Tris-HCl pH 7.5, 50 mM NaCl, 1 mM DTT, 4% glycerol, room temperature, 30 min; GST-TFs on glutathione beads, 16-mer random dsDNA library, 0.1% formaldehyde crosslink after washing; high values mean tight binding
[1] = target: T1, FLI1 (Homo sapiens, UniProt Q01543 1-452); details: protein: recombinant; tags: N-terminal GST; dsDNA, one strand shown
T1 sequence: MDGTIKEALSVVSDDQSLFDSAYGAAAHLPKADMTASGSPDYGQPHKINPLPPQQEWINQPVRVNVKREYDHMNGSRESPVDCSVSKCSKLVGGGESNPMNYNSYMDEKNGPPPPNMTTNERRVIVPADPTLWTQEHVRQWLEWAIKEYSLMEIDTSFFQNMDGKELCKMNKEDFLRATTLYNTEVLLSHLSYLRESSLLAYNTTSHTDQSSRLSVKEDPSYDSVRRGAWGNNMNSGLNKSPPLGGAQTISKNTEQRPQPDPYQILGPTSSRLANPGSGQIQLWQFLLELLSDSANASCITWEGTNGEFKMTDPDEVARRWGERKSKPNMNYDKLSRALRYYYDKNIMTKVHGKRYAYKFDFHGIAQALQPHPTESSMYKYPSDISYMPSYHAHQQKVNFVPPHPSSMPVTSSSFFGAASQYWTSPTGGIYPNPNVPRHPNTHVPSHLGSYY
Procedure, shortened: (§1)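 Sequencing on an Illumina NextSeq500 followed washing, crosslinking with 0.1% formaldehyde, proximity ligation (BsaI/T4 ligase, 1 h, 37 °C) and PCR amplification of pools that had been incubated for 30 min at room temperature with 200 nmole of a random double-stranded 16-mer DNA library in Tris/NaCl/DTT/glycerol buffer. Each pool held DNA-barcoded human transcription factors, expressed in yeast as GST fusions and captured on glutathione beads, plus a tag-only sample. Binding signal is a hexamer's read frequency for a factor divided by its frequency in the tag-only sample.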

[2] = target: T2, ELK1 (Homo sapiens, UniProt P19419 1-428); details: protein: recombinant; tags: N-terminal GST; dsDNA, one strand shown
T2 sequence: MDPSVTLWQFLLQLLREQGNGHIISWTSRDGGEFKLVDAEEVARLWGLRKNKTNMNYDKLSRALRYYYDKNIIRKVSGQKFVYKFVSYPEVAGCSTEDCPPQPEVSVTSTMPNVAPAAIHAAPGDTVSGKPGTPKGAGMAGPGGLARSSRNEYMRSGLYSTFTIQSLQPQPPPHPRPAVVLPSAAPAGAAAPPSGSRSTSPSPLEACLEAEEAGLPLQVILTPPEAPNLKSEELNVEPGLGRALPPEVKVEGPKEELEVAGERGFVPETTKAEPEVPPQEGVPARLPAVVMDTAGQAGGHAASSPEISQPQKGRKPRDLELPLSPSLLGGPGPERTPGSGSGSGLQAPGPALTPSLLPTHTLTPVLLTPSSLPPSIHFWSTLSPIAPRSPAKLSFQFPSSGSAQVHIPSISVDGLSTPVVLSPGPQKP
Procedure, shortened: as §1

[3] = target: T3, GABPA (Homo sapiens, UniProt Q06546 1-454); details: protein: recombinant; tags: N-terminal GST; dsDNA, one strand shown
T3 sequence: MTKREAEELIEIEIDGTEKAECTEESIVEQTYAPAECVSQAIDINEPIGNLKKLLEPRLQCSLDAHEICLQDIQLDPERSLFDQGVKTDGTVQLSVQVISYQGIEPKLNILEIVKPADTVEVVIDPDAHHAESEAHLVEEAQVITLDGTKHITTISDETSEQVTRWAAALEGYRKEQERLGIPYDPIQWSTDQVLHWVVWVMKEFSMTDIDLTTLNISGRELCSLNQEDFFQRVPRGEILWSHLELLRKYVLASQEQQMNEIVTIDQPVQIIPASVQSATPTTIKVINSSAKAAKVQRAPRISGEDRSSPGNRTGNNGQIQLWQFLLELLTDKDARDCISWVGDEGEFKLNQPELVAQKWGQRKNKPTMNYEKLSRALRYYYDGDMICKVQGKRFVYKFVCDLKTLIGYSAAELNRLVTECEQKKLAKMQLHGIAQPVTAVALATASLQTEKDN
Procedure, shortened: as §1

[4] = target: T4, ERG (Homo sapiens, UniProt P11308 1-479); details: protein: recombinant; tags: N-terminal GST; dsDNA, one strand shown
T4 sequence: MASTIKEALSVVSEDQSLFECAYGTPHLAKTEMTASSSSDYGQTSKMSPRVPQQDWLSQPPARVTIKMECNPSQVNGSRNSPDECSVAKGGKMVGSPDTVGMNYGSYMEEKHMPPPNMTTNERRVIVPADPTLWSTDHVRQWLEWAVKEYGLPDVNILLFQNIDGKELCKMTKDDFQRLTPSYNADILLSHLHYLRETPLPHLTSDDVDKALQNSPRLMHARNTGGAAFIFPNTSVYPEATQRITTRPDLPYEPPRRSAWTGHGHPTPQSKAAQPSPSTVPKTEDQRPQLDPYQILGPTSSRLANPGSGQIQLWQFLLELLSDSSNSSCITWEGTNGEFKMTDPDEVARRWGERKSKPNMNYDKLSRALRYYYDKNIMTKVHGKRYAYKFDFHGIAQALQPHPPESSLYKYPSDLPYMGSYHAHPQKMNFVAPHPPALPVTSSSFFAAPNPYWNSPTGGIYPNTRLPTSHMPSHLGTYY
Procedure, shortened: as §1

[5] = target: ELF1 (Homo sapiens, UniProt P32519 1-619); details: protein: recombinant; tags: N-terminal GST; dsDNA, one strand shown
Procedure, shortened: as §1

[6] = target: T5, EHF (Homo sapiens, UniProt Q9NZC4 1-300); details: protein: recombinant; tags: N-terminal GST; dsDNA, one strand shown
T5 sequence: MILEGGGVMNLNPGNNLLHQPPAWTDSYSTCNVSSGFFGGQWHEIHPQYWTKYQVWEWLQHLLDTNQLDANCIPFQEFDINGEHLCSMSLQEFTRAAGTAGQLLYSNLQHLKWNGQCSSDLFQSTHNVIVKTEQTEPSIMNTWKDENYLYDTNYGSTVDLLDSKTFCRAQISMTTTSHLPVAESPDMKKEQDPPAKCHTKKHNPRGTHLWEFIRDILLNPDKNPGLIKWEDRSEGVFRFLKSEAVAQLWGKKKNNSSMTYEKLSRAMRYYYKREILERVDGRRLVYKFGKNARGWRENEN
Procedure, shortened: as §1

[7] = target: SPI1 (Homo sapiens, UniProt P17947 1-270); details: protein: recombinant; tags: N-terminal GST; dsDNA, one strand shown
Procedure, shortened: as §1

[8] = target: SPIB (Homo sapiens, UniProt Q01892 1-262); details: protein: recombinant; tags: N-terminal GST; dsDNA, one strand shown
Procedure, shortened: as §1

[9] = target: T6, ELK3 (Homo sapiens, UniProt P41970 1-407); details: protein: recombinant; tags: N-terminal GST; dsDNA, one strand shown
T6 sequence: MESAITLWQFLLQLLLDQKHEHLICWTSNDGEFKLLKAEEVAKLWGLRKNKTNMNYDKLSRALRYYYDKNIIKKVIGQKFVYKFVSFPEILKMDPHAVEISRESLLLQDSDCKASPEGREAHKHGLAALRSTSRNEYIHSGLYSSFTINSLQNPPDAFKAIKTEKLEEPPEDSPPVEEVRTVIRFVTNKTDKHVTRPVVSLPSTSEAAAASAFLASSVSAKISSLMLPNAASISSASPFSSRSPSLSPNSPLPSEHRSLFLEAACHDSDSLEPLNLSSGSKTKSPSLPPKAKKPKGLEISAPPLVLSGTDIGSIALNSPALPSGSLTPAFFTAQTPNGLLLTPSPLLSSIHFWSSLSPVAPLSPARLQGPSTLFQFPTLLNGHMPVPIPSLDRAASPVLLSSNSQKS
Procedure, shortened: as §1

[10] = target: T7, FEV (Homo sapiens, UniProt Q99581 1-238); details: protein: recombinant; tags: N-terminal GST; dsDNA, one strand shown
T7 sequence: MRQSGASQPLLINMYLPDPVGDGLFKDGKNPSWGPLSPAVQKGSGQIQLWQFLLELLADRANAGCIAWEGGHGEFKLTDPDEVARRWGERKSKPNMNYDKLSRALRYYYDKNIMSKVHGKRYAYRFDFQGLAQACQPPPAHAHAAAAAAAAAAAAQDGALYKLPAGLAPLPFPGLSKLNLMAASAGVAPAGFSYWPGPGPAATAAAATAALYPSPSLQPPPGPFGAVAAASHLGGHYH
Procedure, shortened: as §1

[11] = target: ETV5 (Homo sapiens, UniProt P41161 1-510); details: protein: recombinant; tags: N-terminal GST; dsDNA, one strand shown
Procedure, shortened: as §1

[12] = target: HSF1 (Homo sapiens, UniProt Q00613 1-529); details: protein: recombinant; tags: N-terminal GST; chain copies: 3; dsDNA, one strand shown
Procedure, shortened: as §1

[13] = target: T8, SPIC (Homo sapiens, UniProt Q8N5J4 1-248); details: protein: recombinant; tags: N-terminal GST; dsDNA, one strand shown
T8 sequence: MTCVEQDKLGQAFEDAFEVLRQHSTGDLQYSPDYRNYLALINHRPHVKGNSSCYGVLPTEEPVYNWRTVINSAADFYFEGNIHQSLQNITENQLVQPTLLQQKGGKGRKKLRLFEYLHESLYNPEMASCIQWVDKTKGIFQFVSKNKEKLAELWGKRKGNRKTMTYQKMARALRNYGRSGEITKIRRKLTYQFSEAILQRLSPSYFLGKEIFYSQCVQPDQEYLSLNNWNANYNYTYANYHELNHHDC
Procedure, shortened: as §1

[14] = target: ELF4 (Homo sapiens, UniProt Q99607 1-663); details: protein: recombinant; tags: N-terminal GST; dsDNA, one strand shown
Procedure, shortened: as §1

[15] = target: T9, ELK4 (Homo sapiens, UniProt P28324-2 1-405); details: protein: recombinant; tags: N-terminal GST; dsDNA, one strand shown
T9 sequence: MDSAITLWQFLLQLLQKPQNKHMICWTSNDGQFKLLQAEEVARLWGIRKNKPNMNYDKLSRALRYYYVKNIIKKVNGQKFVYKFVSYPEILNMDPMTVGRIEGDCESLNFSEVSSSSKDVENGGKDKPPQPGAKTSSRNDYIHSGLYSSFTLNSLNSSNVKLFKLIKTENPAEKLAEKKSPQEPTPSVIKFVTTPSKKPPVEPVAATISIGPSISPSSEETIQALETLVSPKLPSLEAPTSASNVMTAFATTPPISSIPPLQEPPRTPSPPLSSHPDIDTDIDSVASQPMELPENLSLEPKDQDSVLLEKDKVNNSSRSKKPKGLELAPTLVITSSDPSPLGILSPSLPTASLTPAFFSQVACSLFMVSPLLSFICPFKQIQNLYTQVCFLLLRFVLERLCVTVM
Procedure, shortened: as §1

[16] = target: T10, ETV2 (Homo sapiens, UniProt O00321 1-342); details: protein: recombinant; tags: N-terminal GST; dsDNA, one strand shown
T10 sequence: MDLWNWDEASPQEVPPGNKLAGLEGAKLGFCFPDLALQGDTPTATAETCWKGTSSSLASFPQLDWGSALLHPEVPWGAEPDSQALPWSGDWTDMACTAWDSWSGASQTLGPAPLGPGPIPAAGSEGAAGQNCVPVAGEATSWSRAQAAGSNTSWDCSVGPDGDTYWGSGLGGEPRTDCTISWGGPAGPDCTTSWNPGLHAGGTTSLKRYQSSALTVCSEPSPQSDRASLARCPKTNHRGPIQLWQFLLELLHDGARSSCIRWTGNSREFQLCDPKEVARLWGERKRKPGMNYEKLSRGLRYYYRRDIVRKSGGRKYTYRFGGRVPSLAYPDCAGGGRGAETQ
Procedure, shortened: as §1

[17] = target: T11, ELF3 (Homo sapiens, UniProt P78545 1-371); details: protein: recombinant; tags: N-terminal GST; dsDNA, one strand shown
T11 sequence: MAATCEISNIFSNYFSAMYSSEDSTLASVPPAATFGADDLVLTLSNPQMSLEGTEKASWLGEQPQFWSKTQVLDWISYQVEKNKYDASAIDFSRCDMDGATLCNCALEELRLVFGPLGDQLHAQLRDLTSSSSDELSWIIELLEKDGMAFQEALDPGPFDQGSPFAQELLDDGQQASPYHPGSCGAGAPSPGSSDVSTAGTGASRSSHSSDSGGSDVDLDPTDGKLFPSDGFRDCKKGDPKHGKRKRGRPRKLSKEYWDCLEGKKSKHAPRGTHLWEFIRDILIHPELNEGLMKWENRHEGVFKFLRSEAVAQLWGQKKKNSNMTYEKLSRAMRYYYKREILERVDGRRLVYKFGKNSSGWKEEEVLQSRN
Procedure, shortened: as §1

[18] = target: CRX (Homo sapiens, UniProt O43186 1-299); details: protein: recombinant; tags: N-terminal GST; dsDNA, one strand shown
Procedure, shortened: as §1

[19] = target: ETV1 (Homo sapiens, UniProt P50549 1-477); details: protein: recombinant; tags: N-terminal GST; dsDNA, one strand shown
Procedure, shortened: as §1

Chain of CRX (O43186 whole entry): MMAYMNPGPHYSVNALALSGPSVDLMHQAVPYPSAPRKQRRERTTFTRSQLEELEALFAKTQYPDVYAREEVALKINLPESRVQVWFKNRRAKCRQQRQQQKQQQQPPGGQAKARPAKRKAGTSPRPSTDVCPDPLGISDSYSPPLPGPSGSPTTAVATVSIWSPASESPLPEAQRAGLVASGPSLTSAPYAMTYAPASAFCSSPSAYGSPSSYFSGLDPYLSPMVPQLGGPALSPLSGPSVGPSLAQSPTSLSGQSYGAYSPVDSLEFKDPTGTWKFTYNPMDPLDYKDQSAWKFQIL
Chain of HSF1 (Q00613 whole entry): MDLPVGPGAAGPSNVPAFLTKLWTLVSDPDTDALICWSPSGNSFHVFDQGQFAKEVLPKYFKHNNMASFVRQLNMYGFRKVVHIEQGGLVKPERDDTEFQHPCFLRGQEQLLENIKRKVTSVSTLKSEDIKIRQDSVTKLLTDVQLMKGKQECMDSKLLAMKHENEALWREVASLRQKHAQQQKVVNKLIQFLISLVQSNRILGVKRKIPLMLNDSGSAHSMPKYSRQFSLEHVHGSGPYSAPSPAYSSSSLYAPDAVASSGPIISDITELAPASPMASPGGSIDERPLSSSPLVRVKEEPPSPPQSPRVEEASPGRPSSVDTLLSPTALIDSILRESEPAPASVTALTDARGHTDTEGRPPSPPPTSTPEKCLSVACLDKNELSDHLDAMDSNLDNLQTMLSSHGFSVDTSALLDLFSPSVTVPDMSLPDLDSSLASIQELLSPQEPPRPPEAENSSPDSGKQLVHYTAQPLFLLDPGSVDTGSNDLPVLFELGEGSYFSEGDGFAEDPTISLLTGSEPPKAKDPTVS
Chain of ELF4 (Q99607 whole entry): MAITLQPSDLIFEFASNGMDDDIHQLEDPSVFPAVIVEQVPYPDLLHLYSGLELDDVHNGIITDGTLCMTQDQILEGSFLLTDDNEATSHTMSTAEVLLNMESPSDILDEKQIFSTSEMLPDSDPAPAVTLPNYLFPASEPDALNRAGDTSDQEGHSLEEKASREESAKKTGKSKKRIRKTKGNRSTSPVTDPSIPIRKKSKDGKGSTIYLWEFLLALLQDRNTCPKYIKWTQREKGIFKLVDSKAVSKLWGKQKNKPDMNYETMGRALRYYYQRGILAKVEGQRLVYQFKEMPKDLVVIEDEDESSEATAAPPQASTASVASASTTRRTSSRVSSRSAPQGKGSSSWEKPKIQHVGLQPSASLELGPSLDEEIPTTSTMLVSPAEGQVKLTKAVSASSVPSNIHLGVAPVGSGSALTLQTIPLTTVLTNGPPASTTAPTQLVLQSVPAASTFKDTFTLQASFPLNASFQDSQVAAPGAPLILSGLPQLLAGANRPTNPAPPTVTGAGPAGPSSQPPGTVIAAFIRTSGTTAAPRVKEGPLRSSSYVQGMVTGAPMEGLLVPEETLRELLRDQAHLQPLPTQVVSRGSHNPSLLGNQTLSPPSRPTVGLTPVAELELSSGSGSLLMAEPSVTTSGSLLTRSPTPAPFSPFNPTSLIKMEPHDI
Chain of ETV5 (P41161 whole entry): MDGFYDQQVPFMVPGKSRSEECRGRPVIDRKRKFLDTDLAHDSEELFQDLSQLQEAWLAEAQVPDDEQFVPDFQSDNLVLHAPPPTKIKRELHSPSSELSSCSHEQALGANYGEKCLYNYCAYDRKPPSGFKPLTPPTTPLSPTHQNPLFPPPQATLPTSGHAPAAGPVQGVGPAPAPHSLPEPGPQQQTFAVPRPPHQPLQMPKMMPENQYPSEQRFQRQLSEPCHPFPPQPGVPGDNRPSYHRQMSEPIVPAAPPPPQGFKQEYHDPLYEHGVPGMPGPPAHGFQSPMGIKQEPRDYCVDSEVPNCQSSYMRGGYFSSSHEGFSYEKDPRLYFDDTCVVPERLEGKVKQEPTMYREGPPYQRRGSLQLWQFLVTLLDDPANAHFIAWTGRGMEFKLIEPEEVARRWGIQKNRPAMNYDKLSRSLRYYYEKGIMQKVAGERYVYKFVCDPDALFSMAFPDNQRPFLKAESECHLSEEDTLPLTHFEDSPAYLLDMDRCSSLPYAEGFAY
Chain of ETV1 (P50549 whole entry): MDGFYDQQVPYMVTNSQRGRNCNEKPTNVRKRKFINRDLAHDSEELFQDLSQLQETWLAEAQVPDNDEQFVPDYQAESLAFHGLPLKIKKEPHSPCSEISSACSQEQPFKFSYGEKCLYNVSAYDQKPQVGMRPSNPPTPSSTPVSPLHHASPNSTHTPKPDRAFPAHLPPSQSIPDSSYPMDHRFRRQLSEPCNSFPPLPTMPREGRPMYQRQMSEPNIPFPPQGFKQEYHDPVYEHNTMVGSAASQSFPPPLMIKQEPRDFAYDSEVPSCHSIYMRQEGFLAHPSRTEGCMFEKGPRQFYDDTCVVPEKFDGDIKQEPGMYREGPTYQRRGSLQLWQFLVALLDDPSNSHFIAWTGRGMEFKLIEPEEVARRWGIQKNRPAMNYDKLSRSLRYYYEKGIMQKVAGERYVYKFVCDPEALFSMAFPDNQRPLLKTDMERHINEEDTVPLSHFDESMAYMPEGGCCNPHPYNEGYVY
Chain of SPIB (Q01892 whole entry): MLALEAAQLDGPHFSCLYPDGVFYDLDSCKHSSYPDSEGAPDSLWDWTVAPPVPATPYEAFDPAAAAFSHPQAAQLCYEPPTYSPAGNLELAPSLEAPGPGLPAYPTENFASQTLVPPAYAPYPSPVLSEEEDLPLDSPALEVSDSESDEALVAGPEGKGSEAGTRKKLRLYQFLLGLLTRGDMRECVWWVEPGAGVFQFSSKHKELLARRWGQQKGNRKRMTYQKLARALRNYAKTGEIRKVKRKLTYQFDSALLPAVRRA
Chain of ELF1 (P32519 whole entry): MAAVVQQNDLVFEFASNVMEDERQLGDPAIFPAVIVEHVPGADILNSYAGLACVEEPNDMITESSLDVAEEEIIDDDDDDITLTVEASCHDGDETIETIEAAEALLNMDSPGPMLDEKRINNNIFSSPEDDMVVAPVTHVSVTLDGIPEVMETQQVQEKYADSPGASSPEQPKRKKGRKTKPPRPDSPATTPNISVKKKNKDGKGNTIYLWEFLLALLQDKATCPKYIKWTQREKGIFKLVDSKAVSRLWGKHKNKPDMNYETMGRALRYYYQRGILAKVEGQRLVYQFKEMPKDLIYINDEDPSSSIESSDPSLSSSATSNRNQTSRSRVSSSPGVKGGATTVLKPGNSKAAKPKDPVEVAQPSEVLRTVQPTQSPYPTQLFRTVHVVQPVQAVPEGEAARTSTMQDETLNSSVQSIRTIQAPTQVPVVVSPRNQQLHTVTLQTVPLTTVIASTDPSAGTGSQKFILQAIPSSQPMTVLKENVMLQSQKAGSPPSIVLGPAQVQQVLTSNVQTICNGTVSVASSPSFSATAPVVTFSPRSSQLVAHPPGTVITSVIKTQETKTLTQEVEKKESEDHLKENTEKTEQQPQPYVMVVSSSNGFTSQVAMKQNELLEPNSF

For CTGCGA, the binding signal [1] was 1.25 fold enrichment (6-mer frequency, TF over GST control), the binding signal [2] was 1.31 fold enrichment (6-mer frequency, TF over GST control) and the binding signal [3] was 1.34 fold enrichment (6-mer frequency, TF over GST control). For the same sequence, the binding signal [4] was 1.29 fold enrichment (6-mer frequency, TF over GST control), the binding signal [5] was 1.32 fold enrichment (6-mer frequency, TF over GST control) and the binding signal [6] was 1.26 fold enrichment (6-mer frequency, TF over GST control). The binding signal [7] was 1.33 fold enrichment (6-mer frequency, TF over GST control), the binding signal [8] was 1.45 fold enrichment (6-mer frequency, TF over GST control) and the binding signal [9] was 1.19 fold enrichment (6-mer frequency, TF over GST control). For the same sequence, the binding signal [10] was 1.29 fold enrichment (6-mer frequency, TF over GST control), the binding signal [11] was 1.24 fold enrichment (6-mer frequency, TF over GST control) and the binding signal [12] was 1.3 fold enrichment (6-mer frequency, TF over GST control). For the same sequence, the binding signal [13] was 1.1 fold enrichment (6-mer frequency, TF over GST control), the binding signal [14] was 1.28 fold enrichment (6-mer frequency, TF over GST control) and the binding signal [15] was 1.08 fold enrichment (6-mer frequency, TF over GST control). The binding signal [16] was 1.24 fold enrichment (6-mer frequency, TF over GST control), the binding signal [17] was 1.2 fold enrichment (6-mer frequency, TF over GST control) and the binding signal [18] was 1.18 fold enrichment (6-mer frequency, TF over GST control). For the same sequence, the binding signal [19] was 1.32 fold enrichment (6-mer frequency, TF over GST control).
